Screening results (PubChem BioAssay)
A selection: hits, their analogues and other compounds. The true share with any hit is near 27%.
Cav3 T inh – blocks human Cav3.2 T-type calcium channel; Cav3.2-expressing cells, Fluo-4 calcium fluorescence FDSS; stronger effect = lower value; B-score at 10 µM; 100,000 tested, 4% active;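 active means single-dose well whose peak fluorescence ratio is a statistical outlier from its plate by either plate-standardised score or position-corrected B-score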
CYP2C9 inh – blocks human cytochrome P450 2C9; P11712; CYP2C9 Supersomes, luciferin-H conversion, luminescence; inhibition, % at 5 µM; 96,000 tested, 20% active; AID 777;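 active means blocking of liver enzyme CYP2C9 beyond about 50% at 5 µM, limit read from the data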
Target sequence (P11712 whole entry, looked up): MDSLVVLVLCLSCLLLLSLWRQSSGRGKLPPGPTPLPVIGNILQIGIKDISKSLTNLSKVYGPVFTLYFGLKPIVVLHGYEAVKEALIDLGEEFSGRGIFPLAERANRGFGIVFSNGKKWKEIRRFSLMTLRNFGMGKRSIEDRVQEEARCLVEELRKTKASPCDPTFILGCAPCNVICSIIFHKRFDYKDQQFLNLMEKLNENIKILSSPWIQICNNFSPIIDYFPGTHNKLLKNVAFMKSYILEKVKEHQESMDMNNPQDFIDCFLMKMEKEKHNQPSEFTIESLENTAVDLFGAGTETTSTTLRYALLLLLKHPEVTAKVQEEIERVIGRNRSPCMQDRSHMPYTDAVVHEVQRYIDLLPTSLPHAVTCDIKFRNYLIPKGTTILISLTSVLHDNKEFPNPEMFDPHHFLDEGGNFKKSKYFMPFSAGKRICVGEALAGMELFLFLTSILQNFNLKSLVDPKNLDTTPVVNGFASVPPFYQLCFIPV
CYP2C19 inh – blocks human cytochrome P450 2C19; P33261; CYP2C19 Supersomes, luciferin-H EGE luminescence, 30 min; inhibition, % at 5 µM; 96,000 tested, 21% active; AID 778;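 active means CYP2C19 inhibition above a set limit at 5 µM in the primary screen, cut at about 50% in these data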;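 further: plate controls were negative control wells for no effect and 2.5 mM tranylcypromine positive control for full effect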
CYP2C19 act – activators of human cytochrome P450 2C19; P33261; activation factor at 5 µM; 96,000 tested, under 10 active; AID 1025; recombinant CYP2C19, luciferin-H EGE luminescence; stronger effect = higher value; 0 = fully inhibited enzyme, 1 = untreated enzyme;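 active means activation factor of at least 2 at 5 µM in the primary screen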;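 further: 0 = wells with 2.5 mM tranylcypromine and 1 = vehicle-only wells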
CYP2C9 act – activators of human CYP2C9 | 96,000 tested, 1.4% active | recombinant CYP2C9, luciferin-H conversion, luminescence; stronger effect = higher value; factor 1 = untreated enzyme, 0 = blocked | activation factor at 5 µM;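 active means activation factor of 2 or more for CYP2C9 at a 5 µM dose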;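 further: 0 = sulfaphenazole-blocked wells and 1 = vehicle-only wells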
Numbers without * were called inactive; . = no result shown.

SMILES	Cav3 T inh	CYP2C9 inh	CYP2C19 inh	CYP2C19 act	CYP2C9 act
CCCC(=O)C1C(=O)NC(=O)NC1=O	0.07	6	4	1	0.9
CC(C)C[C@H]1C(=O)N2CCCC2[C@]2(O)O[C@](NC(=O)[C@@H]3C=C4c5cccc6[nH]cc(c56)CC4N(C)C3)(C(C)C)C(=O)N12 (some centres undefined)	-0.93	.	.	.	.
Nc1ccccc1C(=O)OCCOc1ccccc1	-2.3	74*	92*	0.1	0.3
CCOCCCn1c(N)c(C(=O)Nc2sc3c(c2C(=O)OC)CCCC3)c2nc3ccccc3nc21	-0.35	20	14	0.9	0.8
CN1C(=O)NC(=O)[C@]2(Cc3ccccc3N3CCN(c4ccccc4)CC32)C1=O (some centres undefined)	-1.2	31	21	0.8	0.7
O=C1NC(=S)NC(=O)C1C/C=C/c1ccccc1	-0.016	-1	-3	1	1
CN1C(=O)C(=Cc2ccccc2Oc2ccc(Cl)c(F)c2)C(=O)N(C)C1=O	-4.8*	57*	7	0.9	0.4
CCCC(C)C1C(C#N)=C(N)Oc2c1c(=O)oc1ccccc21 (centres undefined)	.	70*	22	0.8	0.3
O=C(c1cc2c(s1)-c1ccccc1OC2)N1CCC2(CC1)OCCO2	.	25	84*	0.2	0.8
C=C1[C@@H](OC(C)=O)[C@]23C[C@@H]1[C@@H](OC(C)=O)CC2[C@]12C4C[C@H]3[C@H]1N(CC)C[C@]4(C)CC[C@@H]2O (some centres undefined)	0.78	.	.	.	.
Cc1cccc(C)c1NC(=O)c1cccn(Cc2ccc3c(c2)OC(F)(F)O3)c1=O	.	34	68*	0.3	0.7
O=C(COc1ccc2ccccc2c1)N1CCN(C2CCN(Cc3ccccc3)CC2)CC1	1.4	-72	22	0.8	1.7
CNP(=S)(NC)OCCOc1ccc(OC)cc1	-0.38	47	84*	0.2	0.5
Cc1ccc(-n2nc(C)c3c2NC(=O)CSC3c2ccc3c(c2)OCO3)cc1 (centres undefined)	-8.4*	44	34	0.7	0.6
COc1ccc(OC)c(CN2CCN(C(=O)COc3cccc(C)c3)CC2)c1	-1.9	40	62*	0.4	0.6
COCCOC(=O)c1c(C)oc2ccc(OC(=O)N(C)C)cc12	-0.071	42	63*	0.4	0.6
CN1CCN(C(=O)COc2ccc3ccccc3c2Br)CC1	0.78	-26	66*	0.3	1.3
CCN1C[C@@]2(COC)C3[C@@H](OC)[C@H]4[C@@H]1[C@@]3(C1C[C@H]3[C@H](OC(=O)c5ccccc5)C1[C@]4(OC(C)=O)C[C@H]3OC)[C@@H](OC)C[C@H]2O (some centres undefined)	0.66	.	.	.	.
CC(C)Oc1cccc(NC(=O)c2cccn(Cc3ccc4c(c3)OC(F)(F)O4)c2=O)c1	.	84*	25	0.8	0.2
O=c1[nH]c(CN2CC=C(c3ccccc3)CC2)nc2cc(C(F)(F)F)ccc12	-0.75	79*	39	0.6	0.2
COC(=O)[C@]12OC[C@]34C([C@@H](O)[C@@H]1O)[C@]1(C)CC(=O)C(O)=C(C)[C@@H]1C[C@H]3OC(=O)[C@H](O)[C@@H]24 (some centres undefined)	0.93	.	.	.	.
CC1=C(C/C(C)=C/c2ccccc2)/C(=C/CO)[C@@H]2OC(=O)O[C@]2(C)C12CC2	-0.34	.	.	.	.
Fc1ccc(CCNCc2ccc(Cl)c(Cl)c2)cc1	-1.5	7	96*	0	0.9
O=C(CCCN1CCC2(CC1)C(=O)NCN2c1ccccc1)c1ccc(F)cc1	-1.1	.	.	.	.
O=C(Cn1ncc2ccccc21)N1CCC2(CC1)OCCO2	0.21	-4	55*	0.5	1
SMILES	Cav3 T inh	CYP2C9 inh	CYP2C19 inh	CYP2C19 act	CYP2C9 act
CCN1CCN(C(c2cccs2)C(C)NC(=O)Oc2ccccc2)CC1 (centres undefined)	1.1	.	.	.	.
Cc1cccc(OCC(=O)N2CCN(Cc3ccncc3)CC2)c1	-0.35	88*	92*	0.1	0.1
CCOC(=O)c1cc(C)n(CCc2cnc[nH]2)c1C	-0.66	99*	100*	0	0
CCN(CC)CC(=O)Nc1ccc(Cl)cc1C(=O)c1ccccc1	0.7	.	.	.	.
CCC(=Nc1ccc(OC)cc1OC)c1c(O)n(C)c(=O)n(C)c1=O	-1.4	10	10	0.9	0.9
CC(=O)OC1N=C(c2ccc(Cl)cc2)c2cc(Br)ccc2NC1=O (centres undefined)	-2.5	-8	27	0.7	1.1
CN1CCc2nc3ccc(F)cc3c(C(N)=O)c2C1	0.4	0	-9	1.1	1
